Shown is part of a subset that was picked to be rich in hits.
Sa growth inh: S. aureus growth inhibition at 42 and 30 °C, primary screen, LtaS inhibitor project, RN4220, two temperatures | relative growth, % (test concentration not listed) | OD600, 20 h, 42 °C; hits give low values | AID 720641, 2013 | 170,000 compounds, 0.53% hits;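 active = relative growth at most 50% at the other temperature and 20+ points below 30 °C, or under 10% at both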
S aureus helic: inhibitors of S. aureus replicative helicase, primary screen, biochemical, fluorescence unwinding readout; replicative DNA helicase (DnaC/DnaB), Staphylococcus aureus; purified S. aureus helicase, fluorescence unwinding assay; inhibition, % (test concentration not listed); 120,000 compounds, 0.05% hits; AID 485395, 2010; in the data active = inhibition above about 25%, passing the limit was not always enough;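 note: 0% = mean of negative control wells and 100% = mean of positive control wells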
* marks the source's active call; other numbers are inactive results; / = not tested or not shown.

SMILES	Sa growth inh	S aureus helic
Cc1nc2c(C(=O)NCc3ccccc3Cl)c[nH]n2c(=O)c1Cc1cccc(Cl)c1	0.6*	/
CC(C)CN1C(=O)c2ccccc2C(C(=O)NCc2cccs2)C1c1cccs1 (configuration not stated)	73	2
O=C(c1cccc(Cl)c1)N1CCC(c2nc3c(nnn3Cc3ccc(F)cc3F)c(=O)[nH]2)CC1	0.2*	/
CC1CCc2c(N3CCC(O)CC3)c(F)cc3c(=O)c(C(=O)O)cn1c23 (configuration not stated)	-1.0*	/
Oc1ccc(N=Cc2ccccc2O)cc1	92	-4
N#CCON1C(=O)c2ccccc2C1=O	91	2
O=Cc1c(O)c2ccccc2c2ccccc12	9.1*	-2
CCOC(NC(=O)c1ccccc1)(C(F)(F)F)C(F)(F)F	114	/
CCNC(=O)Nc1nc2ccccc2s1	115	-15
O=C(O)c1nccnc1C(=O)OCCCc1ccncc1	97	-16
N=C1/C(=C/c2ccc(SC3CCCCC3)o2)C(=O)N=C2SC=CN12	8.4*	-15
CCOc1ccc(CNC(=O)c2ccc(CS(=O)Cc3ccc(Cl)cc3)o2)cc1 (configuration not stated)	111	/
CSc1nnc(COc2cccc(C)c2)n1C	127	5
NNc1nc(NN)nc(Nc2cccc(C(F)(F)F)c2)n1	77	9
Cc1onc(-c2c(F)cccc2Cl)c1C(=O)NC1CCSC1=O (configuration not stated)	/	5
COC(=O)c1ccc2c(=O)[nH]c(COC(=O)c3ccc4c(c3)OCO4)nc2c1	97	-9
O=S(=O)(c1ccc2c(c1)CCO2)N1CCCN(c2c(Cl)cncc2Cl)CC1	106	/
Cc1nc(-c2ccccn2)nc(SCc2ccccc2)c1Cl	19*	/
O=C(COc1ccc2ccccc2c1Br)NCCC1=CCCCC1	47	-6
CCOc1ccc2c(c1)s/c(=N\C(=S)NC(=O)CN1C(=O)CCC1=O)n2C	109	19
C/C(=N\OC(=O)c1ccc(C(F)(F)F)cc1)c1cc[nH]c1	91	13
O=C(Nc1ccc(Cl)c(Cl)c1)OCc1cccnc1	8.0*	11
CCCCC(=O)Nc1nnc(-c2ccc(Cl)cc2)o1	-0.3*	21
Cc1cccc(Cc2c(C)nc3c(-c4ccccc4)c(C)[nH]n3c2=O)c1	15	/
CC(C)c1ccc(NC(=O)c2cccs2)cc1	91	-6
SMILES	Sa growth inh	S aureus helic
O=c1cc(-c2ccccc2)c2ccc(O)c(O)c2o1	/	58*
Cc1nnc(NC(=O)c2ccc(S(=O)(=O)N(CC(C)C)CC(C)C)cc2)o1	0.2*	4
CS(=O)(=O)N(CC(=O)N1CCc2ccccc2C1)c1ccc(F)cc1	111	6
O=c1[nH]c(SCc2cccc(C(F)(F)F)c2)nc2c1cnn2-c1ccccc1	/	11
c1ccc(CC2CCN(Cc3ccncc3)CC2)cc1	104	15
COc1nsc(NN)c1C#N	93	1
CCOc1ccc(OCCCCn2ccnc2)cc1	120	4
CCOC(=O)c1ccccc1NC(=O)N1CCc2c(sc(C)c2CC)C1c1ccccc1 (configuration not stated)	107	/
CCCCOc1cccc2c1CCN(C)C2=O	66	6
CNC(=O)Sc1ccccc1Cl	-0.6*	/
CC(C)c1ccc(-c2noc(C3CCCN(C(=O)c4ccccc4)C3)n2)cc1 (configuration not stated)	110	12
CCC(=O)/C=C1/Sc2ccc(C)cc2N1CC	127	1
Cc1ccc(C(=O)CC(c2ccccc2)C(C#N)C#N)cc1 (configuration not stated)	48*	-9
COC(=O)C1=C(C)NC(=O)C1(Nc1nc2ccccc2s1)C(F)(F)F (configuration not stated)	93	23
CC[C@H]1OC(=O)C[C@@H](O)[C@H](C)[C@@H](O[C@@H]2O[C@H](C)[C@@H](O[C@H]3C[C@@](C)(O)[C@@H](O)[C@H](C)O3)[C@H](N(C)C)[C@H]2O)[C@@H](CC=O)C[C@@H](C)C(=O)/C=C/C(C)=C/[C@@H]1CO[C@@H]1O[C@H](C)[C@@H](O)[C@@H](OC)[C@H]1OC	-0.2*	/
COc1ccc(-n2c(=S)[nH]c3cc(C(=O)NCc4ccco4)ccc3c2=O)cc1	101	25
FC(F)(F)c1cccc(N=Cc2ccccc2)c1	96	8
COc1cc(/C=C/C(=O)C2CC2)cc(OC)c1OC	117	18
CCOC(=O)Cn1ccc(C(F)(F)F)n1	96	-5
Cc1cccc(Cn2nnc3c(=O)[nH]c(C4CCN(C(=O)c5ccccc5F)CC4)nc32)c1	103	/
Cc1ccc(Nc2cc(C)nc(-n3nc(C)cc3C)n2)cc1	0.2*	/
CC(C)CS(=O)(=O)c1oc(-c2cccs2)nc1S(=O)(=O)c1ccccc1	23*	22
O=C(Nc1cccc(C(F)(F)F)c1)c1ccc2snnc2c1	99	/
CCOC(=O)c1oc2ccccc2c1NC(=O)COC(=O)CCc1nc2ccccc2c(=O)[nH]1	85	6
CC(C)[C@H](NC(=O)c1cccc(S(=O)(=O)N2CCOCC2)c1)C(=O)O	90	0
SMILES	Sa growth inh	S aureus helic
CN(C)S(=O)(=O)c1ccc(=S)[nH]c1	38*	10
CC(C)NC(=S)N1CCN(c2ccc3nnc(-c4ccc(F)cc4)n3n2)CC1	103	8
CSc1ccc(S(=O)(=O)N(C)C)cc1	108	0
O=c1[nH]sc2ccccc12	-1.8*	22
COc1cccc(NC(=O)Cn2sc3ccccc3c2=O)c1	-0.2*	12
CC(C)=NOC(=O)c1cn(-c2ccccc2)nc1-c1cccs1	96	-11
Cc1cc(C)n(CC(=O)NCc2ccccc2)c(=O)n1	96	20
Cc1cnc(C(=O)Nc2nn[nH]n2)cn1	98	/
CCCCOc1ccc(C(=O)OCC2CCCN3CCCCC23)cc1OC (configuration not stated)	43*	13
CCCN1CCN(CCCNC(=O)c2cc3c(-c4ccc(OC)c(OC)c4)nn(C)c3s2)CC1	131	50*
CC(=O)Oc1cc(-c2nc3ccccc3o2)cc(-c2nc3ccccc3o2)c1	92	16
CCOC(=O)c1ccc(NC(=O)c2nc(S(=O)(=O)Cc3ccccc3)ncc2Cl)cc1	100	/
CCOc1ccc(NC(=O)N2CCN(c3ccc(Cl)c(Cl)c3)CC2)cc1	107	/
Cc1ccc(CSc2nc(-c3cccs3)ccc2C#N)cc1	99	/
Cc1[nH]n(-c2nc3ccccc3[nH]2)c(=O)c1C1OC(=O)c2ccccc21 (configuration not stated)	46	11
Cc1cc(O)ccc1Sc1ccc(O)cc1C	30*	-10
S=c1[nH]c2c(Cl)cc(Cl)cc2o1	3.3*	-4

Screening results from PubChem.
